GDH-TPI inh: counter-screen for M. tuberculosis FBA inhibitors: GDH-TPI coupled enzymes | GDH-TPI coupled enzyme counterscreen, NADH absorbance | inhibition, % at 4.8 µM | hit rate 1.2% among 360,000 | AID 588335
FBA Mtb inh: inhibits M. tuberculosis FBA enzyme. P9WQA3. inhibition, % at 1 µM. purified M. tuberculosis FBA, fluorescence read-out. hit rate 2.3% among 360,000; in the data active = inhibition above about 27%
Target sequence (P9WQA3 whole entry, looked up): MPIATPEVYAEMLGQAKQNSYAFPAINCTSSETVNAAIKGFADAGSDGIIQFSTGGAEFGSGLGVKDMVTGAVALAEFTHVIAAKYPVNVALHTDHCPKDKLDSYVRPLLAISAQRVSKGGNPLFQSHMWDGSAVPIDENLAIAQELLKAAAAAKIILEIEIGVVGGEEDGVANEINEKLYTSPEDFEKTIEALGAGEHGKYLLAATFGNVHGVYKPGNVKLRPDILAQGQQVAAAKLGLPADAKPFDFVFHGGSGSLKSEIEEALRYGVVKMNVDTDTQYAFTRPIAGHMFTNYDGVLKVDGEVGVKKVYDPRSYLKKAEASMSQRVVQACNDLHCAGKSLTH
DUSP3 inh: DUSP3 (human) phosphatase inhibition. P51452. recombinant VHR phosphatase, pNPP absorbance. inhibition, % at 13.3 µM. hit rate 0.52% among 290,000. AID 1654; in the data active = inhibition above about 50%
Target sequence (P51452 whole entry, looked up): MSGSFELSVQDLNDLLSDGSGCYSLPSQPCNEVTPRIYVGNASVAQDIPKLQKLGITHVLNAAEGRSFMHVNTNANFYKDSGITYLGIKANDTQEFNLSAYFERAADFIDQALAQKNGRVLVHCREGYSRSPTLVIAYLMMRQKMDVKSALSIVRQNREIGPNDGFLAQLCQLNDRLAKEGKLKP
CCHFV vOTU inh: blocks the CCHF virus ovarian tumor domain protease. CCHFV vOTU protease, Pep-AMC fluorescence. inhibition, % at 11.5 µM. hit rate 0.55% among 370,000
RecA intein inh: blocks M. tuberculosis RecA intein splicing. cell-free RecA intein splicing, fluorescence. inhibition, % (test concentration not listed). hit rate 0.75% among 290,000. AID 2221; in the data active = inhibition above about 30%
3CLpro inhibitor: SARS-CoV 3CLpro protease inhibition. inhibition, % at 6 µM. hit rate 0.14% among 290,000. recombinant SARS-CoV 3CLpro, quenched FRET peptide cleavage. P0C6X7; in the data active = inhibition above about 12%
Hits are given with their value; n = inactive; x = no result shown; + = active, no number. Only some compounds are listed: those with a hit (about 4.7% of all), similar ones and a draw of the others. Rule as the data show it, unless noted: active = inhibition above about 30%; inactive = the rest.

SMILES | GDH-TPI inh | FBA Mtb inh | DUSP3 inh | CCHFV vOTU inh | RecA intein inh | 3CLpro inhibitor
O=C(COC(=O)[C@H](Cc1c[nH]c2ccccc12)NC(=O)c1ccc(Cl)cc1)Nc1ccc2c(c1)OCO2 | n | n | n | n | n | n
OCCNC(=S)Nc1ccc2nsnc2c1 | n | n | n | n | 46 | n
CN(C)c1ccc(/C=N/NC(=O)c2cccc(N3CCCC3=O)c2)cc1 | 46 | n | n | n | n | n
Cc1ccc2nc(-c3ccc(N4C(=NC(=O)CCC(=O)O)SC5CS(=O)(=O)CC54)cc3)sc2c1 (stereo unspecified) | n | 66 | n | x | n | n
O=C1CCCC2=C1C(c1ccncc1)n1c(nc3ccccc31)N2 (stereo unspecified) | n | + | n | n | n | n
CC(C)c1ccc(NC(=O)CCNC(=O)N2CC(=O)Nc3ccccc32)cc1 | n | n | 51.2 | n | n | n
Cc1[nH]n(-c2cccc3ccccc23)c(=O)c1C=Nc1ccc2[nH]c(=O)[nH]c2c1 | 35 | n | n | n | n | n
CN(C)/C(CN1CCN(C=O)CC1)=C1\N=C(c2ccccc2)OC1=O | 36 | n | n | n | n | n
Cc1ccccc1NC1=C(Cl)C(=O)OC1OC(=O)c1ccco1 (stereo unspecified) | n | n | n | n | 43 | n
CCNC(=O)C1(C)CCN(C(=O)c2cccc3ccccc23)C1 (stereo unspecified) | n | n | x | n | x | x
NCCCn1c(C(=O)c2cc(Cl)c(N)c(Cl)c2)c2ccccc2[n+]1[O-] | n | n | x | n | n | x
Cc1ccc(C(=O)c2c3ccc(C(F)(F)F)cc3[n+]([O-])n2CCCC(N)=O)cc1 | n | n | x | n | n | x
CCCCN(CC)CCNC(=O)c1cn(-c2ccc(Cl)cc2)c(=O)c2ccccc12 | n | n | n | n | n | n
CC(=O)Oc1ccccc1/C=C/c1ccc2ccccc2[n+]1C | 31 | n | n | n | n | n
N#Cc1ccccc1NC(=O)COc1ccccc1C(=O)Nc1ccccc1 | n | n | x | n | x | x
CCC(C)NC(=O)c1cc2c(=O)n3ccccc3nc2s1 (stereo unspecified) | n | + | n | n | n | n
CC(=O)c1ccc(S(=O)(=O)NCC(=O)Nc2nc3ccccc3[nH]2)cc1 | n | n | x | n | x | x
N=c1oc2ccc3ccccc3c2cc1-c1nc(-c2ccccc2)cs1 | n | n | n | n | n | n
CC1(Cc2ccccc2OC(F)(F)F)C(=O)Nc2cc(-c3ccccc3Cl)ccc21 (stereo unspecified) | n | n | x | n | x | x
Cc1cccn2c(=O)c3cc(C#N)c(=NC(=O)c4ccco4)n(Cc4ccco4)c3nc12 | n | + | n | n | n | n
COc1ccc(CNc2oc(-c3cccc4ccccc34)nc2C#N)cc1 | n | 147 | n | n | n | n
COc1cccc(C(=O)NCCN2CCC(n3c(=O)[nH]c4ccccc43)CC2)c1 | x | x | x | n | x | x
CN(C)c1ccc(N(C)C)c(C(O)(c2ccccc2)c2ccccc2)c1 | x | x | x | n | x | x
COc1cc2ccc(=O)oc2cc1OCC(O)C(C)(C)O (stereo unspecified) | n | 138 | n | n | n | x
CCOC(=O)Cn1cc(/C=N/NC(=O)c2ccc(C#N)cc2F)c2ccccc21 | 34 | n | n | n | n | n
SMILES | GDH-TPI inh | FBA Mtb inh | DUSP3 inh | CCHFV vOTU inh | RecA intein inh | 3CLpro inhibitor
O=C(O)C1CC=CCC1C(=O)Nc1ccc2c(c1)CCC2 (stereo unspecified) | n | n | n | n | n | n
O=C(Cc1cscn1)c1ccc(O)cc1O | 38 | n | n | n | x | n
Cc1ccc(-n2nnnc2CCl)cc1 | n | n | n | n | 46 | n
C=CCNC(=O)C1CCN(c2cncnc2)CC1 | x | x | x | n | x | x
COc1ccc(C(=O)OC(C)CN2CCOCC2)cc1OC (stereo unspecified) | n | 121.4 | n | n | n | n
COc1cccc(CNc2nc(NCC3CC3)nc3ccsc23)c1 | n | n | x | n | x | x
CCOC(=O)c1c(C)[nH]c(C(=O)N/N=C/c2ccc(OC)c(OC)c2)c1C | 43 | n | n | n | n | n
N#Cc1nc(-c2ccc(F)cc2)oc1N1CCCCC1 | n | 178 | n | n | n | n
O=C(/C=C/c1ccccc1Cl)Nc1cccc(S(=O)(=O)NC2=NCCCCC2)c1 | n | n | n | n | n | n
CN1CCC(=O)N([C@H](CC#N)c2ccccc2)CC1 | n | n | 52 | n | n | n
COc1cc(/C=C2/CC/C(=C/c3ccc(O)c(OC)c3)C2=O)ccc1O | 39 | n | n | n | n | n
N#C/C(=C\c1ccc[nH]1)C(=O)N1CCCCC1 | 31 | n | n | n | n | n
CCOC(=O)CN1C(=O)[C@]2(OCCC=C[C@H]2C)c2ccccc21 | x | x | x | n | x | x
CC12CCC(=O)N1C(C(=O)Nc1cc(S(=O)(=O)N3CCCCCC3)ccc1OCC(F)(F)F)CS2 (stereo unspecified) | n | n | n | n | n | n
COC(=O)C1=C(C)N(Cc2cccc(C(F)(F)F)c2)C(=NCc2cc(OC)c(OC)c(OC)c2)NC1c1cccc(F)c1 (stereo unspecified) | x | x | x | n | x | x
COc1ccc(Cl)cc1NC(=O)CN1CCCCCC1 | n | n | n | n | n | n
C#CCNC(=O)C[C@H]1C[C@@]2(C(=O)OC)C(=C[C@H](C(C)C)O[C@@H]2C2CC2)N(Cc2ccccc2)C1=O | x | x | x | n | x | x
CC1(C)CC(=O)c2cnc3c(C#N)cnn3c2C1 | n | n | n | n | n | n
CCOC(=O)c1ccc(/C=N/O)[n+](Cc2ccccc2)c1 | n | n | n | n | n | n
Cc1ccc(S(=O)(=O)Oc2ccc(C)cc2/C=N/N=C2\NC(=O)C(C)S2)cc1 (stereo unspecified) | 38.1 | n | n | n | n | n
CC(=O)Nc1cc(-c2cccc(C(=O)NCCN(C)C)c2)cn2c(-c3ccccc3)cnc12 | n | n | x | n | x | x
CCc1ccc(C(=O)C(C)OC(=O)c2nn(C)c(=O)c3ccccc23)cc1 (stereo unspecified) | n | n | x | n | n | x
O=C(NC1CCCCN(Cc2cccc(Cl)c2)C1=O)c1cccc2nsnc12 (stereo unspecified) | x | x | x | n | x | x
COc1ccc(C)cc1-n1nnnc1SC/C(O)=C(\C#N)c1nc2ccccc2[nH]1 | 36 | n | n | n | x | n
COCc1[nH]nc2c1C(c1ccccc1Cl)C(C#N)=C(N)O2 (stereo unspecified) | n | n | n | n | n | n
SMILES | GDH-TPI inh | FBA Mtb inh | DUSP3 inh | CCHFV vOTU inh | RecA intein inh | 3CLpro inhibitor
CC1(C)Cc2c(sc(/N=C/N3CCCCC3)c2C#N)C(C)(C)N1 | 31 | n | n | n | n | n
C[C@@H]1CN([C@H](C)CO)S(=O)(=O)c2ccc(C#Cc3ccccc3F)cc2O[C@@H]1CN(C)C(=O)Cc1ccccc1 | n | n | x | n | x | x
COc1ccccc1CN1CCCC(CN(CCN(C)C)C(=O)C2CCCC2)C1 (stereo unspecified) | n | n | n | n | n | n
CCN=c1scc(-c2ccco2)n1/N=C/c1ccc(OC)c(O)c1 | 32 | n | n | n | n | n
COc1ccc(-c2cc(C(F)(F)F)nc(SCC(N)=O)n2)cc1 | n | 114 | n | n | n | n
CCCn1c(=O)[nH]c(=O)c2c1nc(-c1ccc(C#N)cc1)n2CCOC | n | + | n | n | n | n
Cc1oc2cc3oc(=O)c(CCC(=O)N4C[C@H]5C[C@@H](C4)c4cccc(=O)n4C5)c(C)c3cc2c1C | n | n | n | n | n | n
CCOC(=O)Nc1ccc2c(c1)C(=NNC(=S)NC)c1ccccc1-2 | n | n | x | n | x | x
COc1cccc(NC2=C(Cl)C(=O)OC2OC(=O)c2ccco2)c1 (stereo unspecified) | n | n | n | n | 35 | n
Cc1ccc2nc(-c3ccc(NS(=O)(=O)c4ccc(F)c(F)c4)cc3)sc2c1 | n | + | n | n | n | n
